Rows were chosen to be rich in hits. Some 0.5% of all compounds tested hit in one or more screens of this group.
E coli growth-1 – E. coli V3065 growth inhibition, primary screen, counter-screen for AddAB inhibitor project, absorbance, OD600; 18 h; inhibition, % at 11.9 µM; 330,000 tested, 0.27% active; AID 449728, 2010;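 active means inhibition above the campaign's mean inhibition across all tested compounds plus 3 SD, cut at about 9.9% in these data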;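 further: uninfected addAB+ strain grown without phage in ampicillin broth; 0% = DMSO wells and 100% = ciprofloxacin 0.95 µg/ml wells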
phage Ecoli inh – growth loss of phage-infected E. coli, primary screen, RecBCD inhibitor project, absorbance, with phage, HTS; 360,000 tested, 0.26% active; inhibition, % at 11.9 µM; AID 651602, 2012; in the data active means inhibition above about 11%
AddAB inh – growth inhibition of E. coli expressing H. pylori AddAB, primary screen, AddAB inhibitor project, absorbance; inhibition, % at 11.9 µM; 330,000 tested, 0.29% active; in the data active means inhibition above about 12%;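 further: 0% = vehicle wells of infected cells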
E coli growth-2 – E. coli growth inhibition, primary screen, OD600; Escherichia coli growth, 23 h; active compounds read low; OD600 absorbance (no concentration beside the values); 330,000 tested, 0.21% active;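 active means OD600 absorbance below the run mean of sample wells minus 3.6 SD, in any replicate, cut at about 0.56 in these data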
Tat transport – E. coli Tat export inhibitors, primary screen, MC4100, TorA-mCherry reporter, fluorescence, single point. inhibition, % at 10 µM. 340,000 tested, 0.036% active. AID 488895, 2010;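 active means mean replicate inhibition at least 50% and at least half of replicates individually reaching 50%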;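 further: exported cargo escapes ClpAP degradation while cytoplasmic cargo is degraded and loses fluorescence; 0% = median of neutral control wells and 100% = median of NaSCN control wells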
AddAB conf – growth loss of phage-infected E. coli expressing H. pylori AddAB, confirmation, AddAB inhibitor project, absorbance, E. coli V3065, T4 phage, triplicate; shares compounds with AddAB inh; OD; T4 phage with gene 2 nonsense mutations; inhibition, % at 11.9 µM; 880 tested, 64% active; AID 488942, 2010;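 active means mean inhibition above a set limit taken from the earlier primary screen, cut at about 13% in these data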;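 further: higher means less bacterial growth since AddAB block lets phage replicate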
RecBCD counter – growth loss of RecBCD+ E. coli with mutant T4 phage, counter-screen for AddAB inhibitor project, absorbance, V66 E. coli; inhibition, % at 11.9 µM; shares compounds with AddAB inh; OD growth; AID 488955, 2010; 880 tested, 73% active;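 active means mean inhibition above the mean of solvent-only control wells plus 3 SD, cut at about 4% in these data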;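 further: optical density read after an 18 h incubation at 37 °C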
bact viab count – bacterial viability inhibition counter-screen, confirmation, counter-screen for AddAB inhibitor project, absorbance; shares compounds with AddAB inh; absorbance (AddAB counterscreen); inhibition, % at 11.9 µM; 880 tested, 35% active; in the data active means inhibition above about 25%
RecBCD conf – growth loss of phage-infected RecBCD+ E. coli, confirmation, RecBCD inhibitor project, absorbance, E. coli V66, T4 gene 2 phage. shares compounds with phage Ecoli inh. E. coli V66 + T4 2- phage, growth OD. inhibition, % at 11.9 µM. 890 tested, 45% active;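 active means mean inhibition over triplicates exceeding the hit threshold derived in the original primary screen, cut at about 11% in these data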
Ecoli viability – E. coli viability inhibition, counter-screen for RecBCD inhibitor project, absorbance, high throughput; absorbance (OD) growth; 890 tested, 29% active; shares compounds with phage Ecoli inh; inhibition, % at 11.9 µM; in the data active means inhibition above about 20%;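 further: E. coli strain V66 grown with compound alone and no phage infection; 0% = bacteria with DMSO vehicle only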
AddAB counter – growth loss of phage-infected AddAB-carrying E. coli, confirmation, counter-screen for RecBCD inhibitor project, absorbance, E. coli V3065, T4 phage | shares compounds with phage Ecoli inh | 890 tested, 45% active | AID 651984, 2013 | E. coli expressing H. pylori AddAB + T4 phage, OD growth; gene 2 mutant T4, recBCD-deleted host | inhibition, % at 11.9 µM;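 active means mean inhibition above the solvent-only control wells' mean plus 3 SD, cut at about 22% in these data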;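 further: higher means less bacterial growth from phage killing when AddAB is blocked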
* hit, by the source's call; / = no result given; ! = not confirmed by another sample.

SMILES	E coli growth-1	phage Ecoli inh	AddAB inh	E coli growth-2	Tat transport	AddAB conf	RecBCD counter	bact viab count	RecBCD conf	Ecoli viability	AddAB counter
CCn1cc(C(=O)O)c(=O)c2cc(F)c(NN=Cc3ccccc3)cc21	/	/	/	0.659	/	/	/	/	/	/	/
COc1ccc2c(c1)C1=NN(C(C)=CC(C)=O)C(c3cccc(F)c3)C1CC2 (stereo unspecified)	/	/	/	0.678	/	/	/	/	/	/	/
Oc1c(C(c2ccccn2)N2CCCCC2)cc(Cl)c2cccnc12 (stereo unspecified)	-1.3	10.3	-0.3	0.652	-1.5	/	/	/	/	/	/
NC(=O)COc1ccc(C=NNC(=O)C2CCCN2S(=O)(=O)c2ccc(Cl)cc2)cc1 (stereo unspecified)	/	/	/	0.692	/	/	/	/	/	/	/
CN1CCN(C(c2ccc(C(F)(F)F)cc2)c2ccc3cccnc3c2O)CC1 (stereo unspecified)	26.6*	16.6*	17.3*	/	/	11.8	9.7*	7.3	3.6	4.4	7.4
O=C(O)c1cn(-c2ccc(F)cc2)c2cc(Cl)c(F)cc2c1=O	55.3*	13.6*	52.6*	0.0655*	-5.3	102.1*	98.9*	101.5*	98.0*	100.0*	99.2*
CC(=O)Nc1cccc(C(=O)NN=Cc2cccnc2)c1	/	/	/	0.68	/	/	/	/	/	/	/
COc1cc(-c2nnc(SCc3cc(=O)oc4cc(O)c(O)cc34)o2)cc(OC)c1OC	18.3*	15.8*	18.3*	0.632	-3.1	18.3*	16.3*	18.4	7.2	7.6	7.8
CCn1c(CCc2ccccc2)n[nH]c1=S	1.6	-2.8	1.2	0.671	-1.7	/	/	/	/	/	/
CC(C)(C)c1ccc(OCCCC(=O)NNC(=O)c2ccccc2O)cc1	14.5*	12.7*	19.9*	0.714	10.8	6.6	10.2*	4.3	7.8	7.7	9.1
Cc1ccc(-c2nc3c(Cl)cc(Cl)cc3c(=O)n2O)cc1	14.8*	12.2*	12.3*	0.632	-5.8	15.9*	14.4*	7.9	3.5	6.0	11.5
Cc1cc2c(cc1C)C(=NNC(=O)c1ccccn1)CCC2	/	/	/	0.672	/	/	/	/	/	/	/
C=CCNC(=S)N1CCN(c2cc3c(cc2F)c(=O)c(C(=O)O)cn3CC)CC1	99.3*	40.9*	100.5*	0.0765*	7.3	103.4*	101.1*	104.2*	103.4*	104.7*	104.1*
O=C(O)CSc1nnc(-c2ccccc2O)n1Cc1ccccc1	0.2	2.0	-3.7	0.714	12.4	/	/	/	/	/	/
c1ccc(-c2cc(CSc3nc4ccccc4[nH]3)on2)cc1	26.1*	17.6*	24.0*	0.703	-49.9	22.5*	16.5*	14.1	12.4*	14.9	17.2
CC1CN(C(C)CO)C(=O)c2cccc(NC(=O)C3CCCCC3)c2OC1CN(C)S(=O)(=O)c1cccs1 (stereo unspecified)	/	/	/	0.658	/	/	/	/	/	/	/
Cc1cn([C@H]2C[C@H](N=[N+]=[N-])[C@@H](CO)O2)c(=O)[nH]c1=O	100.3*	97.1*	99.5*	/	38.9	100.3*	70.9*	100.1*	97.2*	93.0*	100.8*
O=C(Nc1nnc(-c2cccs2)o1)c1cccc(C(F)(F)F)c1	12.5*	95.7*	20.7*	0.498*	16.3	15.8*	13.7*	11.7	8.8	8.3	17.0
C=CCN1C(=O)[C@@H]2Cc3c([nH]c4ccccc34)C(c3cc(OC)c(OC)c(OC)c3)N2C1=S (stereo partly specified)	-2.2	6.0	-0.9	0.69	-5.9	/	/	/	/	/	/
Oc1[nH]c2ccccc2c1N=Nc1ccccn1	/	1.2	/	/	7.4	/	/	/	/	/	/
Cc1ccc(Cn2c(N)nc3ccccc32)cc1	2.1	3.5	5.7	/	-4.4	/	/	/	/	/	/
CCN(CC)c1ccc(/C=N/NC(=O)c2cccc(S(=O)(=O)Nc3ccccc3OC)c2)c(O)c1	33.2*	28.2*	32.2*	/	-4.1	21.1*	26.1*	18.6	18.7*	23.5*	27.7*
O=[N+]([O-])c1ccc(C=Nn2c(CO)nc3ccccc32)s1	/	/	/	0.711	/	/	/	/	/	/	/
CC(C)C(=O)NC(c1ccc(Cl)cc1Cl)c1ccc2cccnc2c1O (stereo unspecified)	29.4*	19.1*	20.2*	0.649	2.7	19.6*	20.0*	19.3	11.4*	13.0	22.0*
CN(C)c1ccc(O)c2c1CC1CC3[C@@H](N(C)C)C(=O)C(C(N)=O)=C(O)[C@]3(O)C(=O)C1=C2O (stereo partly specified)	102.4*	98.8*	99.0*	/	148.9*	99.4*	97.8*	100.0*	93.2*	102.7*	103.4*
SMILES	E coli growth-1	phage Ecoli inh	AddAB inh	E coli growth-2	Tat transport	AddAB conf	RecBCD counter	bact viab count	RecBCD conf	Ecoli viability	AddAB counter
Fc1ccc(Nc2nnc(C(F)(F)F)s2)cc1Cl	15.9*	14.5*	14.2*	0.435*	-16.8	17.1*	19.5*	13.5	6.6	9.3	19.9
Cc1ccc(OCC(=O)NN=Cc2cn(C)c3ccccc23)c([N+](=O)[O-])c1	/	/	/	0.744	/	/	/	/	/	/	/
Cc1c(N=C(N)N=C(N)Nc2ccccc2)c(=O)n(-c2ccccc2)n1C	/	/	/	0.663	/	/	/	/	/	/	/
Clc1ccccc1C=NNc1cc(N2CCOCC2)ncn1	/	/	/	0.679	/	/	/	/	/	/	/
CCc1nnc(NS(=O)(=O)c2ccc(N=CC3=C(O)CC(C)(C)CC3=O)cc2)s1	10.7*	13.5*	16.8*	0.695	-4.4	11.0	5.9*	16.0	8.1	4.2	21.3*
COc1ccc(/C=N/NC(=O)c2nc(-c3ccccc3)n(-c3ccccc3)n2)c(O)c1	18.8*	21.8*	20.6*	/	-6.1	11.2	19.2*	9.3	11.3*	14.4	20.4
CCOc1cccc(/C=N/NC(=O)c2cc(-c3cccn3C)n[nH]2)c1O	12.0*	18.5*	17.5*	/	-11.2	18.8*	20.6*	20.1	9.2	9.6	15.4
CC(CC(=O)Nc1ccccn1)=NNC(=O)c1ccccc1	/	/	/	0.712	/	/	/	/	/	/	/

Screening results from PubChem.
